High-throughput results from PubChem BioAssay.
HP1b chromo inh: HP1-beta chromodomain-methylated histone interaction inhibition; P83916; Potency, µM (highest dose often 114 µM), inactives show at the top dose activity change, negative = inhibition, actives largely listed as inhibitors; AID 540317; AlphaScreen HP1-beta / biotin-H3K9me3 peptide binding; hit rate 0.56% among 390,000; note: nearly all actives have a fitted effect of over 70% in size
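HP1-beta protein (50 nM final) preincubated 30 min at room temperature with biotinylated H3(1-18)K9me3 peptide (50 nM) in PBS pH 7.4, 0.01% Tween-20, then compound added for 30 min. AlphaScreen streptavidin donor/nickel chelate acceptor beads (10 ug/mL final), 30 min dark, luminescence read.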
JMJD2A Tudor inh: JMJD2A Tudor domain (human) inhibition. AlphaScreen JMJD2A-Tudor / H3K4me3 peptide binding. Potency, µM (series often up to 114 µM), for the others: top-dose activity change, negative = inhibition, hits mostly inhibitors. hit rate 4.4% among 390,000. AID 504339; note: % is set by controls: 0 for no effect and ±100 for the full control effect; nearly all actives have a fitted effect of over 50% in size
L3MBTL1 inh: L3MBTL1 (human) inhibition; AID 485360; AlphaScreen L3MBTL1–H3K9me1 peptide binding; hit rate 0.66% among 230,000; Potency, µM (series often up to 57.1 µM), without a hit: at the top dose activity, negative = inhibition, hits mostly inhibitors; Q9Y468; note: % is set by controls: 0 for no effect and ±100 for the full control effect; nearly all actives have a fitted effect of over 60% in size
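AlphaScreen proximity signal between nickel-chelate acceptor and streptavidin donor beads (final 10 ug/mL) reports binding of 50 nM L3MBTL1 to 75 nM biotin-H3 K9me1 peptide; complex incubated with compounds 30 min at room temperature; cefsulodin titration as control.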
G9a inh: G9a (human) methyltransferase inhibition. Q96KQ7. G9a H3K9 monomethylation, AlphaScreen, 2 h. Potency, µM (highest dose often 102 µM), without a hit: at the top dose activity, negative = inhibition, actives largely listed as inhibitors. hit rate 8.8% among 350,000; note: % is set by controls: 0 for no effect and ±100 for the full control effect; nearly all actives have a fitted effect of over 75% in size
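Enzyme 20 nM + cpd, 15 min RT; add b-H3K9 pep 500 nM / SAM 20 uM; 2 h RT; anti-H3K9me1 Ab 0.5 ug/mL + SA donor / anti-rabbit acceptor beads 20 ug/mL each, 10 min; AlphaScreen read.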
BAZ2B block: inhibitors of human BAZ2B bromodomain | Q9UIF8 | AlphaScreen BAZ2B-H3K14Ac peptide displacement | Potency, µM (series often up to 114 µM), for the others: at the top dose activity change, negative = inhibition, hits mostly inhibitors | hit rate 4.4% among 360,000; note: % is set by controls: 0 for no effect and ±100 for the full control effect; nearly all actives have a fitted effect of over 60% in size
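Multi-concentration screen (max 110 uM) measuring displacement of acetylated histone H3 peptide from BAZ2B by AlphaScreen, using 50 nM protein, 50 nM peptide and 10 ug/mL streptavidin donor plus Ni-chelate acceptor beads.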
* = called active by the depositor; ? = inconclusive; nt = no result shown; ! = not active in a repeat; [ ] = remark or other dose. The list is not random: actives were taken first. Their share in the collection is about 11%. Calls come from the whole dose curve; as a rule, active = well fitted inhibition curve with a large enough effect; inconclusive = small, poorly fitted or top-dose-only effect; inactive = no such curve, though single readings can be large or run the other way. Potency is the fitted concentration of half-maximal effect.

SMILES	HP1b chromo inh	JMJD2A Tudor inh	L3MBTL1 inh	G9a inh	BAZ2B block
Cc1ccc(Cl)cc1NC(=O)Cn1nnc2sc3c(c2c1=O)CCC(C(C)(C)C)C3 (stereo not drawn)	-2.6%	-30.5%	nt	-4.8%[59 µM]	-16.6%
CC1(C)CCC(C)(C)c2cc(C(=O)Nc3ccc(C(=O)O)cc3)ccc21	nt	nt	nt	25.2%[59 µM]	nt
O=C(OCc1cc(=O)n2nc(-c3cccs3)sc2n1)c1ccc(Cl)cc1	12.6%	-24.7%	nt	14.2%[59 µM]	-25.1%
O=C(NCCN1CCCCC1)c1ccc(Cn2c(SCc3cccc(F)c3)nc3cccnc32)cc1	31.0%	-4.4%	nt	-23.8%[59 µM]	-17.5%
CCCCn1c(-c2ccc(S(=O)(=O)N3CCOCC3)cc2)csc1=Nc1ccccc1	?	?	nt	5.62µM*	?
CCOc1ccccc1N1CCN(S(=O)(=O)c2ccc(C3CCCCC3)cc2)CC1	30.2%	-6.8%	nt	-1.9%[59 µM]	-0.1%
CCn1cc(S(=O)(=O)c2cc(C)cc(C)c2)c(=O)c2cc(F)c(N3CCCC3)cc21	37.5%	-16.8%	nt	-20.1%[59 µM]	?
Cc1ccccc1NC1(C#N)C(=O)Nc2ccccc21 (stereo not drawn)	17.1%	-30.1%	nt	12.6%	?
C=CCc1cc(Cl)ccc1OCCCNC(C)C	?	31.6µM*	9.8%	8.91µM*	56.2µM*
COc1ccc(C2/C(=C(/O)c3ccc4c(c3)CC(C)O4)C(=O)C(=O)N2CCCn2ccnc2)cc1 (stereo not drawn)	5.3%	?	nt	?	?
CCOC(=O)/C(C#N)=N/Nc1c(C)n(C)n(-c2ccccc2)c1=O	55.9%	-17.5%	nt	17.8µM*	79.4µM*
Cc1ccc(-c2csc(N3CCN(c4ccc5nc(-c6ccncc6)n(CCN6CCCCC6)c5c4)CC3)n2)cc1	?	44.7µM*	-28.6%	35.5µM*	?
COc1ccc(Nc2nc3ccc(OC)cc3s2)cc1	-27.1%	?	-21.4%	39.8µM*	56.2µM*
COc1ccc(OCC(=O)OCC(=O)Nc2ccc3[nH]c(=O)[nH]c3c2)cc1	19.0%	-11.5%	5.6%	8.91µM*	-4.1%
CC(=O)c1c(C)[nH]c(=S)c(C#N)c1-c1ccc(Cl)cc1	14.3%	?	-5.6%	4.47µM*	-17.9%
COc1cn(-c2ccccc2)nc1C(=O)Nc1ccc(C)cc1Cl	23.2%	?	nt	?	79.4µM*
Cc1ccc(NC(=O)CN2C=NS(=O)(=O)c3ccccc32)c(C)c1	-9.1%	-27.7%	nt	-2.3%[59 µM]	-0.6%
O=C(COc1ccccc1Cl)Nc1cccc(S(=O)(=O)NC2=NCCCCC2)c1	26.3%	-17.2%	0.7%	50.1µM*	-1.4%
C=CCOc1c(Br)cc(CNn2c(C)n[nH]c2=S)cc1OC	?	89.1µM*	-8.0%	11.2µM*	-30.4%
Cc1[nH]c2ccccc2c1CCN(Cc1cccnc1)C(=S)Nc1cccc(F)c1	-8.4%	?	nt	50.1µM*	nt
O=C1NC(=O)/C(=C\c2ccc(Cl)cc2Cl)N1	14.7%	-15.3%	nt	nt	nt
Oc1ccccc1/C=N/Nc1nccnc1Cl	32.5%	?	nt	-6.1%[12.7 µM]	35.5µM*
Oc1ccccc1C=NN=C1c2ccccc2-c2ccccc21	44.7µM*	15.8µM*	nt	nt	nt
Cc1ccccc1CNC(=O)CCC(=O)N1CC2CCCN2c2ccccc21 (stereo not drawn)	-11.3%	?	nt	-24.8%[59 µM]	?
CCOc1ccccc1C1C(C#N)=C(N)Oc2cc(C)n(Cc3ccccn3)c(=O)c21 (stereo not drawn)	31.4%	-8.1%	4.2%	50.1µM*	1.3%
SMILES	HP1b chromo inh	JMJD2A Tudor inh	L3MBTL1 inh	G9a inh	BAZ2B block
CCC(CC)c1nnc(NC(=O)CCN2C(=O)c3ccccc3C2=O)s1	21.7%	-13.2%	-2.9%	-1.3%	-3.2%
C[C@@](N)(C(=O)O)[C@@H]1C[C@@H]1C(=O)O	nt	nt	nt	18.4%[59 µM]	nt
CC(/C=C/c1ccc(N(C)C)cc1)=N/N=C1/NC(=O)CC(C(=O)Nc2ccc(Cl)cc2)S1 (stereo not drawn)	-17.1%	?	-24.2%	31.6µM*	?
COc1ccc2nc(SC(C)C(=O)NCC(=O)Nc3ccc(F)c(F)c3F)[nH]c2c1 (stereo not drawn)	9.1%	-13.1%	7.6%	50.1µM*	9.4%
CS(=O)(=O)N1N=C(c2ccco2)CC1c1ccccc1Cl (stereo not drawn)	26.6%	-21.0%	-5.9%	-39.2%	-35.0%
COc1cc(NC(=O)Cn2ccc3ccccc3c2=O)cc(OC)c1OC	30.1%	-9.3%	nt	-33.9%[59 µM]	-13.8%
